TDP1 cell noCPT: qHTS for Inhibitors of human tyrosyl-DNA phosphodiesterase 1 (TDP1): qHTS in cells in absence of CPT. Potency, µM (series often up to 46.2 µM), inactives show at the top dose activity change, negative = growth inhibition, most hits filed as inhibitors. hit rate 15% among 420,000. DT40 Tdp1-/- hTDP1 cells, no CPT, ATP luminescence, 48 h; further: nearly all actives have a fitted effect of over 55% in size
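Stably hTDP1-transfected Tdp1-null chicken DT40 cells were treated with library compounds minus camptothecin and grown for at least 48 hr at 37 °C, after which cellular ATP was quantified by luminescence.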
DT40 TDP1 CPT: growth inhibition of DT40 Tdp1-/-;hTDP1 cells with camptothecin (screen for TDP1 inhibitors); hit rate 12% among 420,000; chicken DT40 Tdp1-/-;hTDP1 cells + 20 nM CPT, ATP luminescence, 48 h; Potency, µM (doses to about 46.2 µM), without a hit: at the top dose activity change, negative = growth inhibition, actives largely listed as inhibitors; AID 686979; further: nearly all actives have a fitted effect of over 55% in size
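Cell growth measured by CellTiter-Glo luminescence after a minimum 48 h, 37 C compound exposure with 20 nM CPT in Tdp1-knockout DT40 cells stably expressing hTDP1, seeded 400/well; qHTS titration format.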
VDR inh: vitamin D3 receptor (human) inhibition | P11473 | VDR-SRC2-3 peptide fluorescence polarization, 2 h | Potency, µM, without a hit: max response, negative = inhibition, hits mostly inhibitors | hit rate 0.93% among 400,000 | AID 504847
Target sequence (P11473 whole entry, looked up): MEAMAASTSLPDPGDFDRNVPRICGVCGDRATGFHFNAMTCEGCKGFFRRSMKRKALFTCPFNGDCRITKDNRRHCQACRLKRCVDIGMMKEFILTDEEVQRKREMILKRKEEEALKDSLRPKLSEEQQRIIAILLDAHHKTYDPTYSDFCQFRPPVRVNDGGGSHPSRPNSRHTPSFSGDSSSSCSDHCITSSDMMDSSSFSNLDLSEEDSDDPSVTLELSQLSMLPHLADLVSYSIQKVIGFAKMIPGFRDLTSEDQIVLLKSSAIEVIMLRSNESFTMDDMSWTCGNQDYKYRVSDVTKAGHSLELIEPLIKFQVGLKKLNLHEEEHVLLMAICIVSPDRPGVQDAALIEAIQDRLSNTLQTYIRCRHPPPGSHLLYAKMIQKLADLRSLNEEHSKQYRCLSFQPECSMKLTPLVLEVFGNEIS
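FP read-out; VDR + SRC2-3 coactivator peptide; 23 nl compound by pintool; 2 h RT incubation; reagents held at 4 deg C, protected from light.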
GCN5L2 inh: inhibitors of human GCN5L2 histone acetyltransferase; Q92830; GCN5L2 HAT assay, ThioGlo1 CoA-SH fluorescence; Potency, µM (series often up to 58.9 µM), inactives show at the top dose activity change, negative = inhibition, usual class: inhibitors; hit rate 0.21% among 390,000; AID 504327
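Free CoA generated was detected with ThioGlo1 (50uM) fluorescence at Ex340nm/Em540nm, read immediately and after 20 min at room temperature. Enzyme, 20 nM in HEPES pH 7.5 buffer, saw compounds 15 min before adding 75uM H3(1-25) peptide and 70uM acetyl-CoA.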
PLK1 PBD inh: inhibitors of human PLK1 polo-box domain binding; Plk1 PBD binding of FITC phosphopeptide, fluorescence polarization; hit rate 2.8% among 360,000; Potency, µM, for the others: max response, negative = inhibition, actives largely listed as inhibitors; further: series mostly up to about 57 µM; nearly all actives have a fitted effect of over 65% in size
TDP1 block: blocks human tyrosyl-DNA phosphodiesterase 1; recombinant TDP1, AlphaScreen DNA substrate cleavage; Potency, µM (doses to about 130 µM), inactives show top-dose activity change, negative = inhibition, usual class: inhibitors; hit rate 0.28% among 350,000; AID 485290; further: nearly all actives have a fitted effect of over 40% in size
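Enzyme-compound mixtures sat 15 min at room temperature, followed by a 5 min reaction with 15 nM final substrate and 10 min with AlphaScreen beads. Recombinant human Tdp1 was used at 1 nM final.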
Starred values were filed as active, the others as inactive; ? = inconclusive; . = no result given; [ ] = another dose, or the depositor's remark. Sampled rows, rich in hits. Any-hit rate of the full collection: about 18%. The call rests on the fitted dose curve; in most records, active means well fitted curve in the direction sought with a large enough effect; inconclusive means small, poorly fitted or top-dose-only effect, or another doubt; inactive means no such curve, though single readings can be large; an effect the other way counts as inactive or inconclusive. On the % scale 0 is the no-effect control and ±100 the full control effect; potency means the concentration at half of the fitted maximal effect.

SMILES	TDP1 cell noCPT	DT40 TDP1 CPT	VDR inh	GCN5L2 inh	PLK1 PBD inh	TDP1 block
NC1=NC[C@H](Cc2ccc(O)cc2)N1CCCCC1CCCCC1	2.6µM*	4.6µM*	-1%	-6%	-6%	6%
O=C1[C@H]2[C@@H](c3ccc(C(F)(F)F)cc3)N[C@]3(CCCN(Cc4ccccc4)C3=O)[C@H]2C(=O)N1Cc1ccccc1	23µM*	23µM*	.	.	-9%	.
CCOC(=O)c1cnc2c(-c3ccccc3)c(-c3ccccc3)nn2c1C	?	-19%	10%	-21%	-2%	.
Cc1cccc(C)c1Nc1c(-c2cccs2)nc2ncccn12	?	21µM*	?	1%	.	-4%[12.3 µM]
Cc1ccc(NC(=O)C2CCCN2S(=O)(=O)c2ccc3nc(-c4ccccc4)[nH]c3c2)cc1F (stereo not given)	10µM*	18µM*	10%	-17%	.	-3%
COc1cccc2c1cc1c(=O)n(CC(=O)N3CCN(c4cccc(C)c4)C(C)C3)nc(C)n12 (stereo not given)	4%	-22%	4%	-4%	.	1%
O=C(Nc1ccccc1)N(Cc1cccc(Cl)c1)c1ccccn1	?	23µM*	17%	-17%	.	-1%
COc1ccc(-c2cc(C(=O)NCCc3ccccc3)c3c(-c4ccccc4)[nH]nc3n2)cc1OC	?	16µM*	-9%	-15%	.	-3%
CC(C)c1ccc(NC2CCCN(C(=O)c3ccsc3)C2)cc1 (stereo not given)	18µM*	23µM*	-15%	-33%	-1%	5%
CCc1sc(C(=O)Nc2ncccc2C)cc1C	6%	-1%	-17%	-5%	3%	12%
CN1CCN(CCCc2c3c(cc4c2CCC4)CCC3)CC1	?	?	-11%	0%	-7%	0%
CC(C)(C)C(=O)NCCCC(=O)O	-18%	-9%	3%	0%	.	4%
Nc1nonc1-c1nc2ccccc2n1Cc1ccc(F)cc1Cl	21µM*	21µM*	10%	61%	-18%	3%
COc1ccc(CN(C)C[C@@H]2OCc3cnnn3CCCC(=O)N([C@H](C)CO)C[C@H]2C)cc1	5%	10%	.	.	?	.
N[C@H](C(=O)O)c1ccc(O)c(C(=O)O)c1	7%	25%	11%	?	.	14%[56.1 µM]
CN(C)Cc1ccccc1-c1nc(N(C)Cc2ccco2)c2ccccc2n1	8.2µM*	18µM*	?	-19%	.	7%[56.1 µM]
Cc1cccc2c1N(CCCOc1ccc(C(C)(C)C)cc1)C(=O)C2=O	18µM*	?	40µM*	-9%	?	12%
Cc1ccc(OCCSCc2nnc(NC(=O)Nc3cccc(Cl)c3)s2)cc1	4.6µM*	4.6µM*	-28%	0%	11%	3%
CC(C)CCNc1nc(N)c([N+](=O)[O-])c(N2CCCCCC2)n1	16µM*	?	-13%	-3%	-1%	.
CCCOC1CCCN(Cc2nc(-c3ccc(C(=O)OC)cc3)no2)C1 (stereo not given)	?	?	-17%	-1%	-20%	.
CC(NC(=O)c1ccco1)c1nc(-c2ccccc2Cl)no1 (stereo not given)	-10%	-18%	-1%	-6%	-6%	11%
COc1ccc(C)cc1NS(=O)(=O)c1ccc2c(c1)N(C)CCO2	15µM*	?	4%	-3%	-1%	7%
CCOC(=O)c1c(NC(=O)c2cc(-c3ccc(OC)c(OC)c3)on2)sc2c1CCCC2	-23%	3%	?	-2%	.	3%
COc1cccc(CC(=O)Nc2ncc(C)s2)c1	15µM*	8.2µM*	-19%	-11%	-3%	1%
COc1ccc(CN2CCN(c3nc4ccccc4s3)CC2)cc1	?	?	-5%	-2%	-4%	.
SMILES	TDP1 cell noCPT	DT40 TDP1 CPT	VDR inh	GCN5L2 inh	PLK1 PBD inh	TDP1 block
COc1ccccc1C(CNC(=O)c1cccc(S(=O)(=O)N2CCCc3ccccc32)c1)N(C)C (stereo not given)	?	?	-7%	.	-6%	.
CCOC(=O)c1c(C)[nH]c(C)c1S(=O)(=O)NCC(=O)Nc1ccc(CC)cc1	-20%	-27%	20%	-7%	.	3%
CN(C)C(=O)[C@@H]1C[C@@H](Sc2nc3ccccc3[nH]2)CN1Cc1ccnc2ccccc12	15µM*	16µM*	.	.	.	.
Cc1ccc(CNCC(O)(c2ccc(F)cc2)c2ccc(F)cc2)cc1	?	21µM*	-5%	-3%	1%	1%
O=C(O)c1ccc(NS(=O)(=O)c2ccsc2C(=O)O)c(O)c1	.	.	.	.	.	-15%
COc1ccc(CCNC(=O)CSc2nnc(-c3ccc(C)cc3)c(-c3ccc(C)cc3)n2)cc1OC	16µM*	?	10%	-1%	.	13%
CC(C)c1ccc(NC(=O)c2cccn2-c2nnc(N3CCCCC3)s2)cc1	?	18µM*	2%	-2%	.	-3%
COc1ccc(-c2csc(NC(=O)C3COc4ccccc4O3)n2)cc1OC (stereo not given)	13µM*	16µM*	8%	-28%	2%	.
COc1ccccc1N1CCN(C(=O)c2cc(=O)c3ccc(C)cc3o2)CC1	?	?	0%	15%	-15%	.
CCN(CC(=O)NCc1cccs1)C(=O)CCC(=O)c1ccc(C)cc1	-7%	7%	-4%	-2%	-2%	4%
CCOC(=O)C1(C)CCN1C(=O)c1cc2ccccc2s1 (stereo not given)	?	?	.	.	-8%	.
COc1cccc(OCc2cc(C(=O)N3CCN(C4CCCC4)CC3)no2)c1	-12%	-7%	1%	0%	-13%	2%
O=CNc1c(Cl)cc2c(c1Cl)Cc1cc([N+](=O)[O-])ccc1-2	12µM*	12µM*	-11%	.	2%	.
c1ccc(C(=C2CCCO2)c2ccccc2)cc1	-6%	-7%	-14%	.	-7%	.
O=C(OCCCOC(=O)c1ccccc1O)c1ccccc1O	.	.	.	-6%	.	18µM*
CC12CCC(C/C1=N/O)C2(C)CBr (stereo not given)	6%	2%	-1%	0%	-3%	.

Screening data: PubChem, National Center for Advancing Translational Sciences (NCATS)
